# Reference: the supplement of paper PMC5499739
# In all, about 16,000 sequences were measured (“Z-score”: median about -0.37, highest 2% from about 3.2 on). This is one part of a sample in which the highest values are shown more often than they occur.
# Tested on: RBM10 RRM1-ZnF (GST-tagged construct)
# Test: RNAcompete 7-mer binding Z-score; higher = stronger binding preference
# Procedure: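 RNAcompete: 20 pmol GST-tagged RBM10 RNA-binding constructs were incubated with a designed RNA pool of about 241,000 sequences up to 41 nt (1.5 nmol) on glutathione beads for 30 min at 4 °C and washed. Bound RNAs were identified by microarray hybridisation. Each RNA 7-mer is scored by a one-sided Z-score of its enrichment, computed over probes that contain the 7-mer within longer pool sequences.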
row,Sequence,RNAcompete 7-mer binding Z-score
1,GUGUUUA,0.27
2,CUGCGGA,0.199
3,GAACGGU,1.64
4,GUCCAUA,-0.623
5,CGUAUGC,-0.542
6,GGGAACG,3.67
7,ACGAGGG,3.35
8,AGGAUCC,-0.34
9,CCAGUCC,-0.789
10,GGGCCGU,0.53
11,CGGGGUG,3.76
12,GGGGAGU,2.84
13,CAGUAUU,-0.646
14,CUGCGGC,0.0138
15,CAAUGGG,2.34
16,AUAAGGU,1.72
17,UGGGGAG,3.36
18,AGGGUAG,3.72
19,UUGAGGG,3.4
20,CGAAGGU,1.5
21,GAAUGGG,4.76
22,GGGUGGU,4.8
23,CUUCGGC,-0.759
24,UCGAAGA,-0.171
25,CGGAGGG,2.91

row,Sequence,RNAcompete 7-mer binding Z-score
1,GUAGGGG,4.54
2,AAUUUCG,-0.607
3,GAAGGGU,4.19
4,GGGUUGG,4.64
5,GGUAGAG,3.37
6,UAGUGGA,1.54
7,CGGGAAA,2.41
8,CGUGAGG,1.35
9,UGGCGGG,3.47
10,UGUACUA,-0.415
11,GGGGUUU,3.16
12,CUGGGUA,2.13
13,GAGGAGA,1.69
14,UGGGUAA,2.97
15,CUAGGGG,2.46
16,GGUUUUG,2.03
17,UGGGGAU,3.57
18,UGUCCAC,-0.558
19,GAGGCCG,0.0723
20,GCGGGUA,2.88
21,UUGGGUC,1.04
22,AUGGGGU,3.92
23,AUUUAAC,-0.561
24,CGGGGAG,2.57
25,GGACAGU,0.842

row,Sequence,RNAcompete 7-mer binding Z-score
1,GGGGAAC,2.42
2,GCCAGAG,0.00729
3,CGGAAGG,2.53
4,GGUUGUG,2.29
5,GUAGGGA,3.87
6,AUACGAA,-0.194
7,GAGAAUC,0.0593
8,AGAUAGG,2.44
9,GAUACGU,-0.022
10,ACGCUCG,-0.636
11,AGGGUAU,3.69
12,AGGGUUA,3.55
13,AGCGGAC,1.16
14,GGGCAUA,1.66
15,UAAGGUG,2.16
16,CGAGGGA,2.84
17,UUGGUGU,1.51
18,AUCUAAA,-0.451
19,UCGAAGC,-0.36
20,CACGUGG,0.566
21,CAGCGCG,-0.324
22,CGACAAC,-0.542
23,GGUUACA,1.26
24,GGGGAUU,2.75
25,AUUAAGG,1.2

row,Sequence,RNAcompete 7-mer binding Z-score
1,AAGGAUA,2.99
2,GACUAAC,-0.626
3,UUCUUAG,-0.698
4,AAUAUGG,1.09
5,CGGAUGA,1.15
6,UCAGCGG,0.309
7,UUGGGUU,2.66
8,AUGGGCU,1.6
9,CAUCCGC,-0.847
10,AGUGGGC,2.67
11,GCGACCC,-0.545
12,UUGGUGG,2.48
13,GGGCGGU,2.28
14,AAAGUCC,-0.561
15,CUGAAUG,-0.285
16,AGUUGCU,-0.334
17,GCUAUGC,-0.269
18,ACGGGGU,4.07
19,GGUGGGC,3.3
20,CCAAGAC,-0.646
21,CAAAACG,-0.119
22,GAGUGGU,2.46
23,UGAAGGU,2.57
24,CCUAGUG,-0.266
25,AGAGCGC,-0.568

row,Sequence,RNAcompete 7-mer binding Z-score
1,UAGGUCC,-0.165
2,AUUGAGG,1.63
3,AUGCGUU,-0.405
4,UGGUACG,1.43
5,UGGAGGA,2.87
6,AUAGGUG,2.64
7,CGAGGGG,2.86
8,AGGGCAG,2.11
9,AGAAGGC,0.699
10,GGGAAGA,3.86
11,UCGGUGA,0.452
12,UCAGAUC,-0.604
13,AGCUGUU,-0.737
14,AUAAGGG,3.77
15,AAAUUCA,-0.668
16,GAUGGAU,2.6
17,AGAAUGG,3.27
18,UUGGGGU,3.27
19,UGCGGGG,3.26
20,AAUGGGU,3.89
21,AGGAUGC,1.03
22,CAGGAAA,0.94
23,UCUGGUA,-0.435
24,AGGUGAU,1.8
25,CCCUUCA,-0.776

row,Sequence,RNAcompete 7-mer binding Z-score
1,GAGUGGA,3.26
2,ACUACUG,-0.428
3,CGAGAAG,0.495
4,CAAGGAU,1.36
5,AUGGUGC,1.03
6,CCGAAGG,0.179
7,CCAACAC,-0.5
8,AGGGAUA,4.2
9,ACUUAGU,-0.435
10,GCAUUCG,-0.444
11,AGCUAUG,-0.168
12,UUAUCGG,-0.171
13,GUUUGGA,1.36
14,CCAGACC,-0.642
15,GAGGUGU,2.37
16,UUCAAAU,-0.607
17,UGGAUGC,1.17
18,GGUGGAG,4.02
19,GACUAUA,-0.542
20,UAGGAGA,1.94
21,CAUGGGA,1.95
22,CGGGGUC,2.14
23,GGAUGAA,2.16
24,GAAUGAC,0.16
25,GUUAGGU,1.86

row,Sequence,RNAcompete 7-mer binding Z-score
1,AACGCUG,-0.5
2,ACAGGGG,3.33
3,AGAUGAG,1.43
4,AACUCUA,-0.854
5,CGGGUAU,1.59
6,UAGAUGG,2.26
7,AUCACAU,-0.457
8,CUAGGGU,2.25
9,AGCAAUC,-0.435
10,CUAAUUG,-0.617
11,GAAGGAC,2.33
12,GGGCAGC,1.32
13,CUUGCCU,-0.824
14,AGAGUGA,0.81
15,CGUGGGU,2.81
16,AAUGGGG,4.2
17,CGGGAUA,1.56
18,UGGAAGU,1.79
19,UCCGAUA,-0.746
20,UUGCCGC,-0.662
21,GGACGGC,1.19
22,AGGAAGA,1.7
23,GGAGGGC,3.13
24,AACCCCA,-0.483
25,UUUGACC,-0.88

row,Sequence,RNAcompete 7-mer binding Z-score
1,AUGUGGU,1.52
2,AGGGUGA,4.19
3,AGGGGAA,3.57
4,UAAGGUA,1.5
5,GUGGGGA,4.7
6,GUUAGGG,3.73
7,AUGGGUC,2.19
8,GGGGAGC,2.29
9,AGAAUGU,0.235
10,CAGGGCG,2.02
11,AAUCUAA,-0.617
12,UGGGCAG,2
13,AGAGCAG,0.699
14,AGUUAGU,-0.0642
15,AAAUGGC,1.05
16,ACUAUCU,-0.759
17,UUAGGCU,0.095
18,GAAAAAG,1.49
19,GAUGGAG,3.52
20,GCGGGGC,2.47
21,GGUGCGG,2.92
22,GGCUUUA,-0.418
23,GGAAUGG,4.85
24,AACCAUC,-0.763
25,UCAACAC,-0.461

row,Sequence,RNAcompete 7-mer binding Z-score
1,GCUUCCC,-0.665
2,CAUGGGU,2.24
3,UUGGGAG,2.68
4,CAUGGAA,1.1
5,CUGUACU,-0.743
6,UGUGCCA,-0.542
7,AUGGGGA,4.27
8,GAUGAGG,3.56
9,GGGCGAG,3.37
10,UAGAAGG,3.12
11,AGGGUUG,3.8
12,UCGGGUG,2.34
13,AACAACC,-0.72
14,AGGGAGG,3.68
15,GGUUAGC,1.12
16,UGGGAUU,1.9
17,UUAAAAA,-0.444
18,CGGUCUU,-0.607
19,ACGGGAA,3.12
20,UGGGAGA,2.78
21,ACUUGCU,-0.74
22,AUGCGAG,0.569
23,CACGGGA,1.5
24,ACCCGGU,-0.415
25,GGGGAAA,3.19

row,Sequence,RNAcompete 7-mer binding Z-score
1,ACCAGCC,-0.672
2,UGGCGGA,1.83
3,AGAAAGG,4.58
4,GGAUGUA,1.7
5,UGGGCCU,0.335
6,GAGAUGU,0.361
7,UAAGGCU,0.183
8,UCGGGGC,1.65
9,AUAGAGG,1.55
10,CGGAGGU,2.41
11,GGGUGAU,3.22
12,GCCCAUA,-0.805
13,UGGGCUG,1.83
14,CUCGCAC,-0.587
15,GGUUAGU,1.7
16,ACCGUUC,-0.948
17,UGUGGAA,2
18,GUCCGGA,0.0625
19,GGACGGG,4.52
20,CUUAGUG,-0.282
21,UCCAGAG,-0.35
22,UUAUAAC,-0.704
23,AGGAAGG,4.31
24,GCGGUGG,2.85
25,CGCAUAC,-0.61

row,Sequence,RNAcompete 7-mer binding Z-score
1,GACCCCU,-0.704
2,GCAGGAA,1.77
3,UCUGGGU,0.81
4,CUACAUG,-0.591
5,GCUGGGA,2.03
6,GAGGUGG,3.35
7,GGUGAGG,4.5
8,GGAGGGU,3.97
9,GGGGACG,2.55
10,GCAGGGU,3.43
11,AUCGGCC,-0.62
12,CACGGGG,2.66
13,GGGCGAA,2.22
14,CCCGAGG,0.384
15,GGGGUGA,4.16
16,GACUUGA,-0.496
17,AAUGGCU,0.303
18,AGCGGAA,2.07
19,AGAAGGU,3.26
20,UCGGGAA,1.33
21,GGGCAGA,2.45
22,GUGACGG,2.02
23,UCGCACU,-0.565
24,GAGGGUU,3.03
25,GAAGGGA,4.52

row,Sequence,RNAcompete 7-mer binding Z-score
1,AUCUACA,-0.568
2,GUAGAUG,1.93
3,GGCGCAU,0.183
4,CAAGGGA,2.42
5,AAGUGGU,1.82
6,GAGGGUC,1.44
7,AGUGGUG,2.37
8,AAGAGCG,0.836
9,GUGGGUA,3.53
10,AGAGCGG,1.43
11,AAAGGGA,4.42
12,ACAGAGG,1.59
13,AAACCUC,-0.802
14,CCUACCU,-0.766
15,AGAUGUG,0.936
16,CACAAAA,-0.581
17,AAGGGGA,4.47
18,AGAAUCC,-0.785
19,CAUAGGA,0.54
20,AGAACGG,1.53
21,UUUGGGU,2.47
22,CAUGGAG,1.48
23,GUAGUUC,-0.243
24,AUGGGGC,2.81
25,UGGUGGC,1.8

row,Sequence,RNAcompete 7-mer binding Z-score
1,CUGGGGC,0.901
2,GGGUAUC,2.04
3,GAUAAGG,3.91
4,GACGGGU,2.36
5,CCGAAUU,-0.815
6,AAACCCA,-0.701
7,GUGGGGC,3.52
8,UCAGUAA,-0.461
9,UGAAGGA,2.99
10,ACAGGCC,-0.0512
11,ACUACUA,-0.402
12,GCGCCCC,-0.0934
13,AGAAGAA,1
14,UAAGGGA,3.27
15,AUACAUA,-0.269
16,UAUGGGA,2.85
17,CGGGGAU,2.5
18,GAGCAUU,-0.353
19,AGGAUUG,1.5
20,CCGUGCC,-0.532
21,GGGGAGA,3.3
22,GGUGUGG,4.32
23,CAGCGGG,2.5
24,CAGGGAG,2.8
25,UUUUUAA,-0.652

row,Sequence,RNAcompete 7-mer binding Z-score
1,CGGAAGA,0.923
2,UGUAAAG,0.173
3,GGGAUGA,4.17
4,GUUACCG,-0.0999
5,AGGUAAA,1.82
6,CGACGCA,-0.36
7,UUAGGGU,2.78
8,AUAUUAU,-0.402
9,CUGGUGG,1.64
10,GGAGUGA,2.38
11,GGAUAGA,2.61
12,GGUAUGU,1.56
13,UGUUGUC,-0.574
14,AAAGGCG,1.21
15,AACGGGU,3.03
16,UUACGCU,-0.5
17,UUAUCAG,-0.399
18,CCUCCUC,-0.542
19,UAGGGAA,3.15
20,ACGGUGG,2.76
21,CGAGCGU,0.0495
22,ACGGGGC,2.26
23,CGCGGGA,1.05
24,GAGGGAA,3.42
25,GGAGGGA,4.01

row,Sequence,RNAcompete 7-mer binding Z-score
1,AUGGGUA,3.54
2,AUACAGU,-0.00571
3,GCCCGCC,-0.132
4,GCUUGUC,-0.665
5,UCGGGGA,1.6
6,CACCUUG,-0.516
7,GCGUCAC,-0.0252
8,GAACGGG,4.25
9,GUUGGGG,4.26
10,CCACUAC,-0.623
11,AGGGGCU,1.35
12,AGUGUGG,2.95
13,AGCUGGA,0.8
14,AGGGAAA,4.7
15,UCCCUGG,-0.24
16,AGCUUAC,-0.639
17,AGUGGGG,4.49
18,UGGUGGA,2.86
19,CGUGGGG,3.65
